Screening results from PubChem BioAssay.
HCV inhibitor: qHTS Assay for Inhibitors of Hepatitis C Virus (HCV). Huh7.5.1 HCVcc-Cre infection, luciferase reporter, 44 h. actives 3.4% (n = 340,000). Potency, µM (series often up to 41.8 µM), for the others: top-dose activity change, negative = inhibition, hits mostly inhibitors; also: potency is read from the fitted curve at half-maximal effect
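Compounds are dispensed onto cells plated 4 h earlier at 1,000 per well, with HCVcc-Cre virus (about 0.5 moi) added next. Following 44 h of culture, luminescent signal is measured for 15 sec after 15 min with substrate at room temperature.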
FMDV inh: High Throughput Screening for Foot and Mouth Disease Virus Antivirals | FMDV antiviral cell-based qHTS | Potency, µM (top dose mostly 57.9 µM), without a hit: at the top dose activity change, negative = inhibition, most hits filed as inhibitors | actives 1.2% (n = 410,000) | AID 1159524, 2015; calls by dose curve; tested in HEK293T cells; also: read-out not given here; potency is read from the fitted curve at half-maximal effect; nearly all actives have a fitted effect of over 45% in size
Lassa entry inh: qHTS for Inhibitors of binding or entry into cells for Lassa Virus; Lassa virus pseudotype entry inhibition, cell reporter; Potency, µM (top dose mostly 37.9 µM), for the others: top-dose activity change, negative = inhibition, most hits filed as inhibitors; actives 1.2% (n = 300,000); calls by dose curve; tested in HEK293 cells; also: potency is read from the fitted curve at half-maximal effect; nearly all actives have a fitted effect of over 50% in size
FBPA Giardia inh: qHTS Assay for Inhibitors of Fructose-1,6-bisphosphate Aldolase from Giardia Lamblia. Potency, µM (highest dose often 59.6 µM), without a hit: at the top dose activity, negative = inhibition, most hits filed as inhibitors. purified Giardia FBPA. A8B2U2. actives 0.71% (n = 290,000); also: potency is read from the fitted curve at half-maximal effect; nearly all actives have a fitted effect of over 55% in size
Target sequence (A8B2U2 whole entry, looked up): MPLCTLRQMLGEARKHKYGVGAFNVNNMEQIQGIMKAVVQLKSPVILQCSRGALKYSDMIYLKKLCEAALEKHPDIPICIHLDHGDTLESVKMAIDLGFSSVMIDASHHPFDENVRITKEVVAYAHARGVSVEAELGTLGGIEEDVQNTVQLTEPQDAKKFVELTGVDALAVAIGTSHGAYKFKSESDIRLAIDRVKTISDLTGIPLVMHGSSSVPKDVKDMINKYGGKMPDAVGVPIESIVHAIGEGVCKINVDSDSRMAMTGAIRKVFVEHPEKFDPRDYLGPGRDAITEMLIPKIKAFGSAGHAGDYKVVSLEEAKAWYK
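40 nM FBPA preincubated 10 min at RT with compound (up to 57.5 uM final), then substrate plus GAPDH/TPI/NAD/arsenate coupling and diaphorase/resazurin added. Fluorescence read after 20 min at RT, 525/598 nm.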
MARV entry inh: qHTS for inhibitors of binding or entry into cells for Marburg Virus; Potency, µM (doses to about 37.8 µM), for the others: at the top dose activity change, negative = inhibition, most hits filed as inhibitors; AID 540276, 2011; Marburg virus pseudotyped entry inhibition, cell reporter; actives 1.8% (n = 300,000); calls by dose curve; tested in HEK293 cells; also: potency is read from the fitted curve at half-maximal effect
HCMV antiviral: qHTS Assay for inhibitors of the human cytomegalovirus (HCMV). HFF cells, HCMV-luciferase reporter, 72 h; stronger effect = lower value. activity change, negative = inhibition, % at 57.5 µM. actives 4.5% (n = 410,000). AID 1259415, 2018; in the data active = activity change below about -60%; inconclusive = no clear call, values can overlap the other calls; inactive = above about -39%
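After 16 h attachment at 37C, HFF cells received test compound and HCMV-luciferase (1 PFU/cell); reporter luminescence read 72 h later, data normalized against buffer-only and known inhibitor Salinomycin.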
Numbers without * were called inactive; ? = inconclusive; . = not tested or not shown; + = active, no number; [ ] = another dose, or the depositor's remark. Rows were chosen to be rich in hits. Some 8.3% of all compounds tested hit in one or more screens of this group. Unless noted, calls follow the shape of the dose curve; as a rule, active = well fitted curve in the direction sought with a large enough effect; inconclusive = small, poorly fitted or top-dose-only effect, or another doubt; inactive = no such curve, though single readings can be large; an effect the other way counts as inactive or inconclusive. % is scaled to controls: 0 for no effect and ±100 for the full control effect.

SMILES	HCV inhibitor	FMDV inh	Lassa entry inh	FBPA Giardia inh	MARV entry inh	HCMV antiviral
Cc1nnc(N2CCN(C(=O)Nc3cccc(C(F)(F)F)c3)CC2)c2nn(-c3ccccc3)c(C)c12	.	?	-17%[46.1 µM]	.	.	?
O=C(COc1ccc(Cl)cc1Cl)NC(=S)Nc1ccc(CN2CCOCC2)cc1	10%	28µM*	0%	-24%	-14%	-2
CCCCc1c(-c2ccccc2Br)ncn1CCc1ccccc1OC	.	?	.	.	.	-93*
O=C(CCNC(=O)c1ccc(Cl)cc1)Nc1ccc(S(=O)(=O)N2CCOCC2)cc1	-6%	-19%	.	.	.	4
CC1CCCCC1OCCNC(=O)c1ccco1 (stereo unspecified)	.	.	.	.	13%[46.1 µM]	.
Cc1ccc(Oc2cccc3c2S(=O)(=O)N([C@H](C)c2ccccc2)C[C@@H](COCc2ccccc2)O3)cc1	.	.	.	.	.	-78*
Cc1ccc(C(=O)Nc2nnc(S(=O)(=O)N(C)Cc3ccc(F)cc3)s2)cc1	.	29%	4%[46.1 µM]	.	.	+
COc1ccc(C(=O)Nn2c(SCC(=O)NCc3ccco3)nc3ccccc3c2=O)cc1	-15%	14µM*	1µM*	13%	0.4µM*	-73*
C1=C(CCNc2ncnc3c2[nH]c2ccccc23)CCCC1	1.1µM*	-1%	?	1%	?	-91*
N#Cc1c(Nc2ccc(Cl)cc2)s[nH]c1=O	3%	29%	1%	1%	1%[46.1 µM]	-66*
Cc1ccc2sc(N3CCN(C(=O)CCS(=O)(=O)c4ccc(F)cc4)CC3)nc2c1C	.	?	13%[46.1 µM]	.	.	-37
COc1cccc(-c2cc3c(c(OC)c2)OCCN(Cc2ccccc2O)C3)n1	.	-15%	.	.	.	.
CC(C)CC(=O)NC(c1ccccc1)c1c(O)ccc2ccccc12 (stereo unspecified)	9%	-17%	4%	1%	?	-2
Cc1ccc(Sc2ncnc3onc(C)c23)cc1	-16%	18µM*	-4%	7%	?	64
O=c1cc(-c2ccccc2)oc2cc(O)c(O)cc12	.	12%	.	-12%	.	.
Cc1ccc2oc(C(=O)Nc3sc4c(c3C(=O)NCc3ccccc3)CCCC4)cc(=O)c2c1	.	7%	19%[46.1 µM]	.	10%[46.1 µM]	12
CS(=O)(=O)N1CCC2(CCN(C(c3ccccc3)c3ccccc3)CC2)CC1	.	-22%	.	4%	.	.
CN(C)c1cccc(C(=O)N/N=C/c2ccccc2F)c1	19%	-54%	10µM*	-5%	?	111
COc1ccc(-c2c3c(nc4sc5c(=O)[nH]c(C)nc5c24)CCC3)cc1	4%	0%	8%	0%	?	-88*
CCCC[C@]12Cc3cc(C#N)ccc3C(O1)c1c(cc(-c3ccccc3)oc1=O)O2	.	.	.	48%[12.9 µM]	.	.
COC(=O)C1=C(C)N(Cc2ccc(C(F)(F)F)cc2)C(=NCc2ccc3c(c2)OCO3)NC1c1cccc(Cl)c1 (stereo unspecified)	.	.	.	.	.	-100*
CCOC(=O)N1CCN(S(=O)(=O)c2ccc(C(=O)NNc3nc4cc(C)cc(C)c4s3)cc2)CC1	3.5µM*	?	?	?	21µM*	.
COc1ccc(C(=O)/C=C/c2cn(CN3CCN(C)CC3)c3ccccc23)cc1	8.9µM*	58%	-28%	-20%	?	.
COc1cccc(-c2n[nH]c3ccnc(-c4cccc(C(C)=O)c4)c23)c1	.	.	.	.	.	-21
O=C(NCc1cccc(Cl)c1)c1cc(COc2ccc3ncccc3c2)on1	6.3µM*	16µM*	?	2%	?	?
SMILES	HCV inhibitor	FMDV inh	Lassa entry inh	FBPA Giardia inh	MARV entry inh	HCMV antiviral
Cc1ccccc1NC(=O)c1cc2c(C)nc3ccccc3c2o1	?	?	-23%	0%	-8%[46.1 µM]	-83*
CC(CCc1ccccc1)NC(=O)COC(=O)c1ccc([N+](=O)[O-])cc1 (stereo unspecified)	16%	-10%	24%[46.1 µM]	4%	12%[46.1 µM]	1
O=C(Cc1ccc(Cl)cc1)Nc1ccc2oc(=O)ccc2c1	?	-24%	-14%	-2%	-13%[46.1 µM]	-64*
CC(C)C[C@H](NC(=O)[C@@H]1CCCN1C(=O)[C@H](CO)NC(=O)[C@H](Cc1ccccc1)NC(=O)CNC(=O)[C@@H]1CCCN1C(=O)[C@@H]1CCCN1C(=O)[C@@H](N)CCCN=C(N)N)C(=O)O	.	.	.	7%	.	.
CC(C)(C)c1ccc(-n2ncc3c2CCCC3NC(=O)CCCn2cncn2)cc1 (stereo unspecified)	?	-16%	?	8%	-9%[46.1 µM]	?
O=C(O)c1ccccc1OS(=O)(=O)O	.	.	.	1%	.	.
CN(C)S(=O)(=O)c1ccc(C(=O)Nc2nc(-c3ccccc3)c(C(=O)c3ccccc3)s2)cc1	12%	?	-4%	2%	6%	-1
CCN(CC(=O)Nc1ccc(NC(C)=O)cc1)C(=O)Cc1ccc(Cl)c(Cl)c1	?	?	.	0%	1%[46.1 µM]	-64*
CCOc1ccc(C(=O)/C=C/c2ccc(SC)cc2)cc1	?	-11%	-3%	-8%	-11%	5
CC(C)C(=O)N1CCN(c2ccc(NC(=O)c3ccc4c(c3)OCCO4)cc2)CC1	-8%	-30%	0%	2%	-20%	-30
CNCC[C@@H](Oc1ccccc1C)c1ccccc1	10%	-18%	.	3%	.	-36
CN(C)c1ccc2cc(S(=O)(=O)O)cc(O)c2c1	31%	-10%	-5%[46.1 µM]	.	11%[46.1 µM]	-100*
Cc1ccsc1C(=O)NN=C1CCCCCC1	6%	35%	.	-7%	.	-99*
CN1C2CCC1CC(OC(c1ccccc1)c1ccccc1)C2 (stereo unspecified)	?	?	.	2%	5µM*	-32
N#Cc1sc2nc(-c3ccccc3)cc(-c3ccco3)c2c1N	13µM*	-15%	?	0%	3%	9
COc1ccc(C2C(C(=O)N3CCOCC3)CCC(=O)N2c2cc(OC)c(OC)c(OC)c2)cc1 (stereo unspecified)	2%	-5%	1%	0%	?	-28
O=C(Nc1ccccc1)NN(C(=O)CCl)c1ccccc1	?	20µM*	?	13%	?	-102*
CCOC(=O)C1CCCN(C(=O)c2ccc3c(c2)N(Cc2ccccc2F)C(=O)c2ccccc2S3=O)C1 (stereo unspecified)	.	-19%	-26%[46.1 µM]	.	-2%[46.1 µM]	11
CCOC(=O)c1[nH]c(C)c(C(=O)OCC(=O)NCc2ccc(Cl)cc2)c1C	9%	1%	.	.	.	1
CC1CCCN(S(=O)(=O)c2ccc(NC(=O)CNC3CCCC3)cc2)C1 (stereo unspecified)	-11%	4%	-1%	-2%	?	?
